Measurements from PubChem BioAssay (NCATS).
Results filed as inconclusive are left out. Where a call stands in place of a potency, no number is given. The source made the active and inactive calls. Calls come from the whole dose curve; as a rule, active = well fitted cell-killing curve with a large enough effect; inconclusive = small, poorly fitted or top-dose-only effect, or effect the other way; inactive = flat fitted curve, though single readings scatter. *1 amine or outer side, *2 acyl side, *3 side chain or, on linkers, in order; H or OH if unused. Where a SMILES comes first, the peptide text is derived from it. Bridges are numbered along the chain shown (N, C = ends). [ ]: non-standard residue; d: D form. The star is where a group is joined. pTerphenylCO(4''-OnC5H11) = CCCCCOc1ccc(-c2ccc(-c3ccc(C(=O)*)cc3)cc2)cc1; Orn(4R-OH,5R-OH) = O=C([C@H](C[C@@H](O)[C@@H](O)N[*:3])N[*:1])[*:2]; hTyr(3S-OH,4S-OH) = N[C@H](C(=O)O)[C@H](O)[C@@H](O)c1ccc(O)cc1; Pro(3S-OH,4S-Me) = C[C@H]1CN[C@H](C(=O)O)[C@H]1O; Hyp = O=C(O)[C@@H]1C[C@@H](O)CN1

tested on: PA-1; test: Primary qHTS to identify gynecologic anti-cancer compounds using libraries of approved drugs and bioactive compounds (AID 1345084); details: Gynecologic cancer cell panel viability, ATPlite luminescence, 48 h; series mostly up to 57.5 µM; note: nearly all actives have a fitted effect of over 55% in size
How it was run: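 Cells, 1,000 per well, were allowed to settle for 16 h at 37 C before compound addition. Five concentrations were tested for 48 h, and viability was read by ATPlite luminescence after 15 min at room temperature.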

Row | SMILES | Potency
1 | N#CC(CCCN1CCN(/N=C/c2cccnc2)CC1)(c1ccccc1)c1ccccc1 | inactive
2 | Cc1cccc(C#Cc2cc(F)cc(C#N)c2)n1 | inactive
3 | COc1ccncc1C(=O)NC(=O)Nc1ccc(-c2ccccc2)c(C(F)(F)F)c1 | inactive
4 | Clc1ccc(Cn2c(Cc3ccccc3)nc3ccccc32)cc1 | inactive
5 | Cc1cc2sc(NC(=O)Cc3ccccc3)nc2cc1Cl | inactive
6 | O=C(Cc1c(F)cccc1F)Nc1cc(OCc2ccc(Cl)cc2)ccn1 | inactive
7 | O=C(c1cc(Cc2n[nH]c(=O)c3ccccc23)ccc1F)N1CCCNCC1 | inactive
8 | CCC(C)/C=C(C)/C=C/C1=CC2=CC(=O)C3(C)OC(C)(O)C(C(=O)OC)C3C2=CO1 (stereo not drawn) | inactive
9 | CNc1cc2[nH]c(=O)n(-c3ccc(NC(=O)NS(=O)(=O)c4ccc(Cl)s4)cc3)c(=O)c2cc1F | inactive
10 | COc1ccc(-n2c(SCCCN3C(=O)c4cccc5cccc(c45)C3=O)nnc2-c2ccncc2)cc1 | inactive
11 | C=C1C(=O)OC2/C=C(\CO)CC/C=C(\C=O)C(O)C(OC(=O)C(C)CC)C12 (stereo not drawn) | inactive
12 | O=C(Nc1ccccc1C(=O)Nc1ccc(CCO)cc1)c1ccc([N+](=O)[O-])cc1 | inactive
13 | CC1(C)CC[C@]2(C(=O)O)CC[C@]3(C)C(=CCC4[C@@]5(C)C[C@@H](O)[C@H](O)[C@@](C)(CO)C5CC[C@]43C)[C@@H]2[C@@H]1O (stereo partly drawn) | inactive
14 | C=C(C(=O)OC[C@H]1O[C@@H](OC(=O)/C=C/c2ccccc2)[C@H](O)[C@@H](O)[C@@H]1O)C(O)CO (stereo partly drawn) | inactive
15 | COc1ccccc1OCCNCC(O)CCOc1cccc2[nH]c3ccccc3c12 (stereo not drawn) | inactive
16 | CC(C)/C=C1\NC(=O)C(C(C)C)n2c1nc1ccccc1c2=O (stereo not drawn) | inactive
17 | CCCCCOc1ccc(-c2ccc(-c3ccc(C(=O)N[C@H]4C[C@@H](O)[C@@H](O)NC(=O)[C@@H]5[C@@H](O)[C@@H](C)CN5C(=O)[C@H]([C@@H](C)O)NC(=O)[C@H]([C@H](O)[C@@H](O)c5ccc(O)cc5)NC(=O)[C@@H]5C[C@@H](O)CN5C(=O)[C@H]([C@@H](C)O)NC4=O)cc3)cc2)cc1 ({pTerphenylCO(4''-OnC5H11)}-[Orn(4R-OH,5R-OH)]T[Hyp][hTyr(3S-OH,4S-OH)]T[Pro(3S-OH,4S-Me)]; lactam 1-C) | inactive
18 | COc1ccccc1C(=O)Nc1cc2c(cc1N1CCCC1)n(C)c(=O)n2C | inactive
19 | C=C1C(=O)OC2C1CCC1(C)C(O)CCC(=C)C21 (stereo not drawn) | inactive
20 | Cc1nc(C#Cc2ccnc(Cl)c2)c(C)n1-c1ccc(OC(F)(F)F)cc1 | inactive
21 | COc1cc(CCc2ccc(OCC=C(C)C)cc2)cc(OC)c1OC | inactive
22 | CC(=O)[C@H]1CC[C@H]2[C@@H]3CC=C4C[C@@H](OS(=O)(=O)O)CC[C@]4(C)[C@H]3CC[C@]12C | inactive
23 | C=C(C(=O)O)[C@@H]1CC=C(CCC(C)=O)[C@@H](C)CC1 | inactive
24 | C=C[C@]1(C)C[C@H](O)[C@H]2C(=C)C(=O)O[C@@H]2[C@H]1C(=C)CO | inactive
25 | CC[C@H](C)/C=C(C)/C=C/C1=CC2=C(Cl)C(=O)[C@](C)(O)[C@H](OC(C)=O)[C@H]2CO1 | inactive
26 | CN(C)C(=O)Nc1cc(-c2ccccc2)ccc1N(C)C | inactive
27 | C/C(=C\CO[C@@H]1O[C@H](CO[C@H]2OC[C@](O)(CO)[C@H]2O)[C@@H](O)[C@H](O)[C@H]1O)C(C)(C)O | inactive
28 | CC[C@@H](Nc1c(Nc2cccc(C(=O)N(C)C)c2O)c(=O)c1=O)c1cc(C(C)C)co1 | inactive
